From the supplement of paper PMC7801607

What was measured:
CHO = experiment: % viability of CHO cells (MTT); higher = less toxic; conditions: 48 h
How it was run: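 Percent viability of CHO cells, relative to untreated cells, was read colorimetrically by tetrazolium (MTT) assay. Cells were seeded at 10^6 cells/well and treated for 48 h with compound at 2 or 20 µM in fresh medium.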

HepG2-A16-CD81 = experiment: % inhibition of HepG2 viability (CellTiter-Glo); higher = more toxic; conditions: 5 µM
[1] = test system: Plasmodium falciparum NF54 stage IV/V gametocytes; experiment: % inhibition of gametocyte viability (PrestoBlue); higher = more inhibition; conditions: 48 h
How it was run: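 Stage IV/V NF54 gametocytes were exposed to compound at 1 or 5 µM for 48 h at 37 °C under stationary, hypoxic conditions, then read by PrestoBlue fluorescence at 612 nm. The percent inhibition of gametocyte viability was normalised to vehicle and kill controls from one run.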

[2] = test system: Plasmodium falciparum NF54 asexual blood stage; experiment: % inhibition of asexual blood stage proliferation (pLDH); higher = more inhibition; conditions: 72 h
How it was run: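 Ring-stage cultures of Plasmodium falciparum NF54 at 1% haematocrit and 2% parasitaemia were treated with compound at 2 or 20 µM in 96-well plates and kept for 72 h at 37 °C under 4% CO2, 3% O2 and 93% N2. Parasite survival was measured by the parasite lactate dehydrogenase assay, read colorimetrically at 620 nm. Percent inhibition of asexual proliferation was calculated relative to control wells, and the screen was carried out on two separate occasions.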

[3] = test system: Plasmodium falciparum NF54 stage IV/V gametocytes; experiment: % inhibition of gametocyte viability (ATP bioluminescence); higher = more inhibition; conditions: 24 h
How it was run: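 Stage IV/V NF54 gametocytes were enriched on density gradients and seeded at 30,000 per well in 96-well plates with compound at 1 or 5 µM. Plates were incubated for 24 h at 37 °C. ATP was measured with the Promega BacTiter Glo bioluminescence system. Percent inhibition of gametocyte viability was normalised to DMSO and kill controls from a single run.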

[4] = test system: Plasmodium falciparum NF54 stage IV/V gametocytes; experiment: % inhibition of gametocyte viability (luciferase reporter); higher = more inhibition; conditions: 48 h
How it was run: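 Percent inhibition came from luminescence and was normalised to controls in a single run. Gametocytes (stage IV/V, NF54-Pfs16-GFP-Luc line, 2% gametocytaemia, 2% haematocrit) were treated with compound at 1 or 5 µM and incubated for 48 h at 37 °C without agitation under hypoxia. Readings used 30 µL lysate with 30 µL Promega luciferin substrate on a GloMax-Multi+ reader, integrating for 10 s.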

[5] = test system: Plasmodium berghei ANKA liver stage in HepG2-A16-CD81; experiment: % inhibition of liver stage parasite viability (luciferase); higher = more inhibition; conditions: 5 µM; 48 h
Experimental: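 Single-concentration screen of the MMV Pandemic Response Box. P. falciparum NF54 asexual blood stages: pLDH assay, 72 h at 37 °C, 2 and 20 µM, n=2. Stage IV/V gametocytes (NF54): luciferase reporter (NF54-Pfs16-GFP-Luc, 48 h), ATP bioluminescence (24 h) and PrestoBlue (48 h) at 1 and 5 µM, n=1. P. berghei liver stage (luciferase in HepG2-A16-CD81, 48 h post infection) at 5 µM, n=4. All normalised to DMSO and kill controls as % inhibition.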
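Wherever % inhibition of HepG2 viability (CellTiter-Glo) is given: HepG2-A16-CD81 hepatoma cells plated as in the liver-stage assay but without sporozoites, with DMSO wells as negative and 25 µM puromycin as positive control.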

Structure (SMILES)	% viability of CHO cells (CHO; 2 µM)	% viability of CHO cells (CHO; 20 µM)	% inhibition of HepG2 viability (HepG2-A16-CD81)	% inhibition of gametocyte viability ([1]; 1 µM)	% inhibition of gametocyte viability ([1]; 5 µM)	% inhibition of asexual blood stage proliferation ([2]; 2 µM)	% inhibition of asexual blood stage proliferation ([2]; 20 µM)	% inhibition of gametocyte viability ([3]; 1 µM)	% inhibition of gametocyte viability ([3]; 5 µM)	% inhibition of gametocyte viability ([4]; 1 µM)	% inhibition of gametocyte viability ([4]; 5 µM)	% inhibition of liver stage parasite viability [5]
N[C@H]1CCC[C@H]1C(=O)O	109%	145%	-8.85%	35.6%	26.5%	31.3%	18.9%	< 0%	< 0%	< 0%	< 0%	15.8%
CC(C)c1ccc(COc2cccc(-c3cc(S(C)=O)c(C#N)c(=O)[nH]3)c2)cc1 (stereo not given)	91%	106%	3.83%	< 0%	28.5%	18%	56.2%	51.9%	82.8%	< 0%	< 0%	32.5%
COc1cc(C)c2c(Oc3cccc(C(F)(F)F)c3)c(OC)cc(NC(C)CCCN)c2n1 (stereo not given)	95.6%	-0.735%	3.86%	47.9%	71.7%	56.5%	92.1%	< 0%	70%	< 0%	79.6%	38.2%
N#C/C(=C1/SC[C@H](c2ccc(Cl)cc2Cl)S1)n1ccnc1	113%	118%	10%	11.8%	16.4%	48.7%	22.8%	< 0%	< 0%	< 0%	1.63%	24%
COc1cccc(N2CCN(C3=Nc4c(F)cccc4[C@H](CC(=O)O)N3c3cc(C(F)(F)F)ccc3OC)CC2)c1	90.8%	116%	5.59%	11.1%	1.05%	22.9%	84.4%	< 0%	< 0%	< 0%	6.89%	21.2%
O=C(NCc1ncc(C(F)(F)F)cc1Cl)c1c(Cl)cccc1Cl	91.7%	72.6%	2.83%	< 0%	3.98%	18.8%	1.98%	< 0%	< 0%	< 0%	< 0%	34.7%
NC(=O)c1ccc(I)c([N+](=O)[O-])c1	110%	112%	14.3%	17.8%	30.4%	1.16%	51.2%	< 0%	< 0%	0.24%	< 0%	20.9%
C=CCc1cc(Cc2cnc(N)nc2N)cc(OC)c1O	89.2%	105%	7.8%	12.8%	29.7%	29.1%	76.8%	< 0%	< 0%	< 0%	< 0%	68.4%
O=C(O)c1ccccc1Sc1ncnc2sc3c(c12)CCC3	103%	89.7%	4.01%	20%	18.3%	-19.5%	-13.7%	2.23%	< 0%	< 0%	< 0%	-30.6%
CSc1ccc2c(c1)C(N1CCN(C)CC1)Cc1ccccc1S2 (stereo not given)	90.7%	137%	-7.96%	< 0%	< 0%	26.2%	73.7%	20.9%	44.2%	1.22%	4.12%	
CNc1nc(=O)[nH]cc1F	95.1%	98.5%	-2.31%	< 0%	8.84%	-10.3%	-14.1%	< 0%	< 0%	< 0%	< 0%	18.4%
Nc1ccc2oc(=O)ccc2c1I	72.9%	60%	-2.48%	< 0%	< 0%	29.8%	37.3%	< 0%	< 0%	3.24%	2.65%	
O=c1cc(NCCCN[C@@H]2CCOc3c(Br)cc(Br)cc32)[nH]c2ccsc12	275%	54.3%	21.6%	17.8%	12.4%	42.9%	78.3%	< 0%	< 0%	< 0%	11.8%	74.7%
Nc1nc(C(F)(F)F)cc2c1[nH]c(=O)n2Cc1ccccc1	89.2%	102%	8.47%	2.55%	20.9%	2.26%	35%	< 0%	< 0%	18.1%	< 0%	-12.1%
Cc1nc(Nc2ccc(F)cc2)nc(N2CCc3ccccc3C2C)c1C (stereo not given)	103%	69.7%	8.08%	2.28%	4.43%	49.6%	73.1%	< 0%	43.7%	< 0%	< 0%	52.5%
COC(=O)Nc1nc2c(C)cccc2[nH]1	101%	86.1%	-1.33%	< 0%	< 0%	-2.03%	-14%	< 0%	< 0%	< 0%	< 0%	
Cc1c(CN(C)C(=O)/C=C/c2cnc3c(c2)C(C)(C)C(=O)N3)oc2ccccc12	105%	87.2%	9.28%	< 0%	9.55%	13.1%	78.8%	< 0%	< 0%	< 0%	15.2%	11.2%
COc1ccc(C2CNC(=O)C2)cc1OC1CCCC1 (stereo not given)	95.4%	125%	-2.26%	< 0%	12%	28.3%	40.1%	< 0%	< 0%	8.32%	7.49%	29.1%
Cc1cc(C)n(O)c(=O)c1	108%	109%	-0.333%	< 0%	3.7%	-9.1%	4.56%	< 0%	3.75%	< 0%	< 0%	
CN(C)CCNC(=O)c1cccc2cccnc12	70.5%	19.6%	-1.05%	< 0%	< 0%	9.84%	-0.35%	< 0%	< 0%	< 0%	10.1%	16.5%

Structure (SMILES)	% viability of CHO cells (CHO; 2 µM)	% viability of CHO cells (CHO; 20 µM)	% inhibition of HepG2 viability (HepG2-A16-CD81)	% inhibition of gametocyte viability ([1]; 1 µM)	% inhibition of gametocyte viability ([1]; 5 µM)	% inhibition of asexual blood stage proliferation ([2]; 2 µM)	% inhibition of asexual blood stage proliferation ([2]; 20 µM)	% inhibition of gametocyte viability ([3]; 1 µM)	% inhibition of gametocyte viability ([3]; 5 µM)	% inhibition of gametocyte viability ([4]; 1 µM)	% inhibition of gametocyte viability ([4]; 5 µM)	% inhibition of liver stage parasite viability [5]
NC(=O)c1cnc2ccc(S(=O)(=O)c3ccccc3)cc2c1Nc1ccc(O)cc1	228%	58.1%	6.05%	< 0%	< 0%	29.7%	56.5%	< 0%	< 0%	< 0%	< 0%	53.1%
Fc1ccc2c(/C=C/c3nnn[nH]3)c[nH]c2c1	80.4%	75%	2%	4.4%	18.3%	7.6%	10.8%	< 0%	< 0%	< 0%	4.42%	7.99%
Oc1c(C(Nc2ccccn2)c2ccccc2)ccc2cccnc12 (stereo not given)	115%	68.7%	10.2%	49%	26.9%	71.8%	88.8%	< 0%	40.6%	0.252%	33.3%	
Clc1cc(Cl)c2c(c1)CCc1ccccc1C2n1ccnc1 (stereo not given)	100%	76.3%	26.4%	64.7%	76.1%	94.1%	89.5%	25.2%	75.4%	< 0%	81.4%	53.2%
CCc1cc(O)c(Oc2cccnc2N)cc1F	64.8%	62.9%	-0.638%	< 0%	< 0%	8.28%	20.8%	< 0%	< 0%	< 0%	< 0%	18.6%
CC(C)Nc1nc2cc(Cl)c(Cl)cc2n1[C@H]1O[C@@H](CO)[C@H](O)[C@@H]1O	71.9%	56.9%	-5.75%	17.6%	14%	66.8%	55.9%	< 0%	< 0%	< 0%	< 0%	12.5%
COc1cc(C2C3=C(CC(C)(C)CC3=O)Nc3ccccc3N2C(C)=O)ccc1OCc1ccccc1 (stereo not given)	174%	58%	3.3%	< 0%	13.3%	-1.82%	14.6%	3.07%	< 0%	< 0%	< 0%	
NC(=O)c1ccccc1NC(=O)c1ccc(C(=O)Nc2ccccc2C(N)=O)cc1	87.5%	120%	0.348%	< 0%	< 0%	5.85%	13.6%	< 0%	< 0%	< 0%	0.0831%	
Cc1[nH]c2ccccc2c1CC(=O)N[C@@H](Cc1ccccc1)C(=O)N(C)c1ccccc1	80.4%	56%	4.27%	25.2%	23.6%	-9.75%	76.5%	6.25%	< 0%	1.82%	1.07%	
COc1ccc2c(c1)cc(CNC(=O)c1cc3ccccc3o1)n2CC(=O)O	90.6%	111%	3.58%	< 0%	26%	-3.06%	7.62%	1.71%	< 0%	< 0%	< 0%	
NC(=O)c1[nH]c2ccc(S(N)(=O)=O)cc2c1-c1ccccc1	93.5%	98.8%	8.64%	< 0%	19.1%	16.9%	72.7%	< 0%	< 0%	11.7%	< 0%	
O=c1ccc2ncc(=O)n3c2n1CC3CN1CCC(NCc2cc3c(cn2)OCCC3)CC1 (stereo not given)	124%	97.3%	6.64%	< 0%	28.4%	12.5%	40.4%	0.762%	< 0%	< 0%	< 0%	
COc1ccc(SC(=O)N[C@H](CCC(=O)O)C(=O)O)cc1	114%	122%	3.46%	< 0%	58.8%	58.1%	103%	< 0%	6.16%	23.9%	62.8%	
CC(C)(C)OC(=O)NCc1ccc(C(=O)N[C@H]2CCOC2=O)cc1	96.9%	115%	14.5%	5.05%	< 0%	18.3%	17.2%	< 0%	< 0%	< 0%	< 0%	
Cc1cc(C)n2nc(C(=O)NS(=O)(=O)c3c(C)cccc3OC(F)(F)F)nc2n1	110%	122%	8.44%	33.8%	85.1%	33.6%	59.9%	< 0%	< 0%	14.1%	14.2%	
COc1ccc2sc3c(c2c1)NC(C)CNC3=O (stereo not given)	97.2%	115%	33.6%	< 0%	< 0%	38.3%	40.7%	< 0%	< 0%	0.316%	< 0%	
O=c1[nH]c(=O)n(Cc2cccc(Oc3ccccc3)c2)cc1Nc1ccccc1	116%	65.4%	7.38%	< 0%	< 0%	-152%	47.8%	< 0%	< 0%	< 0%	< 0%	
Clc1ccc(COC(Cn2ccnc2)c2ccc(Cl)cc2Cl)c(Cl)c1 (stereo not given)	89.6%	135%	4.88%	10.1%	< 0%	48.6%	73.4%	< 0%	20.2%	< 0%	22.3%	
O=C(O)c1cc(-c2ccccc2)nc2ccccc12	114%	94%	-0.148%	< 0%	< 0%	27%	90.2%	1.38%	< 0%	1.7%	< 0%	
